Drawing on PubChem BioAssay, this text covers composite z-score and z-score for five compounds.

SMILES strings stand for the structures. Active and inactive are the calls of the source.

A short description of experiment [1]: small molecules captured by biotinylated probe aFSTL3 – biochemical, small-molecule microarray, fluorescence 635/667, stem cell growth factor project, primary screen (AID 1064).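 Also: measures binding of the biotinylated anti-FSTL3 antibody to printed compounds.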 The following applies: higher = more signal.
Experiment [2] is described as follows: binders from COS7 lysate, DM2A8 probe, primary screen, torsin A project, cell lysate, small-molecule microarray, fluorescence 635/667 (AID 1065). The note with it: higher = more signal, COS7 lysate expressing mutant human TOR1A.
Experiment [3] can be described thus: small molecules captured by biotinylated probe aFGF2 – biochemical, small-molecule microarray, fluorescence 635/667, stem cell growth factor project, primary screen (AID 1067).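 Also: measures binding of biotinylated aFGF2 protein to printed compounds on slides; z-score merges feature fluorescence and signal-to-noise across triplicate slides.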 The note with it: higher = more signal.
A short description of experiment [4]: small molecules captured by biotinylated probe aFGF10 – biochemical, small-molecule microarray, fluorescence 635/667, stem cell growth factor project, primary screen (AID 1071).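 Also: score merges 667 nm spot intensity and signal to noise from triplicate slides.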 The note with it: higher = more signal.
For experiment [5], the target named is Neurogenic locus notch homolog protein 2 (Homo sapiens) (UniProt Q04721). The experiment can be described thus: small molecules binding Notch2 protein – biochemical, small-molecule microarray, 635 nm fluorescence, stem cell growth factors, primary screen (AID 1073). The note with it: higher = more signal.
Chain of Neurogenic locus notch homolog protein 2 (Homo sapiens) (Q04721 whole entry, looked up, canonical isoform): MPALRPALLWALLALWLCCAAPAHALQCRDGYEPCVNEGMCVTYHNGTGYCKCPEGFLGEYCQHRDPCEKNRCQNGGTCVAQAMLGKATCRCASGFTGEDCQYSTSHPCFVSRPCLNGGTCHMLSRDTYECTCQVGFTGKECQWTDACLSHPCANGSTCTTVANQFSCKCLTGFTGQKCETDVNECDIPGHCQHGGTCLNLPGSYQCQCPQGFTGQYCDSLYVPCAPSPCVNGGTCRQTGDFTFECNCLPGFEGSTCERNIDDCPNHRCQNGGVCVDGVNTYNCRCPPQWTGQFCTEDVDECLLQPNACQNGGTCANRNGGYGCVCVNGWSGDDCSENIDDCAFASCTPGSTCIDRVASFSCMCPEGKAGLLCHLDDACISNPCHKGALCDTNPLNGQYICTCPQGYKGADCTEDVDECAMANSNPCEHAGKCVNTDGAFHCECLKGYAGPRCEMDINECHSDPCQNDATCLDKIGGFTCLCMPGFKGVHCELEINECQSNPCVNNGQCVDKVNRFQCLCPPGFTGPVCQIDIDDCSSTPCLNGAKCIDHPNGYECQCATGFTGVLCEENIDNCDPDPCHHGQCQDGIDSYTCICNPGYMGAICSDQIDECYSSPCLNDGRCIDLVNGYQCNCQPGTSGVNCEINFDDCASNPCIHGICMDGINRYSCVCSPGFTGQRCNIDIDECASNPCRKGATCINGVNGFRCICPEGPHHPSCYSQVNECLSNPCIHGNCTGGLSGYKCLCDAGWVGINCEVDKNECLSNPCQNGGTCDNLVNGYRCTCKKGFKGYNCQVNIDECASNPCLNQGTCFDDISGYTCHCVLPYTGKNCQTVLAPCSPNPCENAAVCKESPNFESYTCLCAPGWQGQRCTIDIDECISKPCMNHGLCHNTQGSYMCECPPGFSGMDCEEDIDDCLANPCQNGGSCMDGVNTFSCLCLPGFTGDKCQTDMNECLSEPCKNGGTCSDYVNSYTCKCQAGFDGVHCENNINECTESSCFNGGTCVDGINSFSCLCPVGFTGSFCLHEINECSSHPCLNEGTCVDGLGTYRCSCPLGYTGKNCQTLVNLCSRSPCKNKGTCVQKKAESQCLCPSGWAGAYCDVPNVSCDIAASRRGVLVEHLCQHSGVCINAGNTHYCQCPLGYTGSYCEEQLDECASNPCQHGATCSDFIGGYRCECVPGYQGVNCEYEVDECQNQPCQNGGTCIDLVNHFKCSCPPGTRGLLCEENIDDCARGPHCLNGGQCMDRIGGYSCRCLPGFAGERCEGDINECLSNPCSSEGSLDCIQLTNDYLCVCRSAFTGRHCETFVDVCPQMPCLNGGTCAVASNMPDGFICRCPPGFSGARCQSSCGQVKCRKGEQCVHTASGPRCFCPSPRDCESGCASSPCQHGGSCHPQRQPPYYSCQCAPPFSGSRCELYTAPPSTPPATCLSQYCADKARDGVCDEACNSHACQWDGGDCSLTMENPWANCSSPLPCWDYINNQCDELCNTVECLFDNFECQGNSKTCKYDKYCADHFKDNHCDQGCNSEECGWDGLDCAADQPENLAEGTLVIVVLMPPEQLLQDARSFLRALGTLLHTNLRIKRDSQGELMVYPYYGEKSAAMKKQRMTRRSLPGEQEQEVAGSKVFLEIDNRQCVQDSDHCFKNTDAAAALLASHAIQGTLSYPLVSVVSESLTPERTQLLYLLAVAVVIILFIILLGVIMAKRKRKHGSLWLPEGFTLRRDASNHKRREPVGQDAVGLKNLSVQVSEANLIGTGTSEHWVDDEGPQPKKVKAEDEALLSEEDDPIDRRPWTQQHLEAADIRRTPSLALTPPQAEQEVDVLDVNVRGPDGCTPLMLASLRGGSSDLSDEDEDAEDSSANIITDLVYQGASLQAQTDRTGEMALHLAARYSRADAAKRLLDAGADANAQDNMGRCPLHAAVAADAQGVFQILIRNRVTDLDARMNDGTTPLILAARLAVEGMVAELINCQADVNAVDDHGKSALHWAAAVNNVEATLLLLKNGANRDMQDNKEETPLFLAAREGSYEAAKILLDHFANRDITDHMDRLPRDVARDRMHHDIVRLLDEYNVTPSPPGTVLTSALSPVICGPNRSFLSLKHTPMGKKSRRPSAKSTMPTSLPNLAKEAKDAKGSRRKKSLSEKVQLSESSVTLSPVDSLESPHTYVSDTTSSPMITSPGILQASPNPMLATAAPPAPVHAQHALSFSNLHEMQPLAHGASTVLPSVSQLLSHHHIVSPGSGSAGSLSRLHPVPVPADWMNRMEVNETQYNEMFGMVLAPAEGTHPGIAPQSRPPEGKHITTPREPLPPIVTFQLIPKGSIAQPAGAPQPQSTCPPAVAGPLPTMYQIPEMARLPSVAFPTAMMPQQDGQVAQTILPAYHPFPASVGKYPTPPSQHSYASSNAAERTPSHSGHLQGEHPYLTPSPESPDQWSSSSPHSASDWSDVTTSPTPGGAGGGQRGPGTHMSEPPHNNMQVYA
The target in experiment [6] is Pro-neuregulin-1, membrane-bound isoform (Homo sapiens) (UniProt Q02297). The experiment can be described thus: small molecules binding neuregulin-1 protein – biochemical, small-molecule microarray, fluorescence 635/667, psychiatric disease protein project, primary screen (AID 1075).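 Also: score combines 667 nm spot fluorescence with signal to noise.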 The following applies: NRG1 binding, 635 nm fluorescence, higher = more signal.
Chain of Pro-neuregulin-1, membrane-bound isoform (Homo sapiens) (Q02297 whole entry, looked up, the tested form may be a part, canonical isoform): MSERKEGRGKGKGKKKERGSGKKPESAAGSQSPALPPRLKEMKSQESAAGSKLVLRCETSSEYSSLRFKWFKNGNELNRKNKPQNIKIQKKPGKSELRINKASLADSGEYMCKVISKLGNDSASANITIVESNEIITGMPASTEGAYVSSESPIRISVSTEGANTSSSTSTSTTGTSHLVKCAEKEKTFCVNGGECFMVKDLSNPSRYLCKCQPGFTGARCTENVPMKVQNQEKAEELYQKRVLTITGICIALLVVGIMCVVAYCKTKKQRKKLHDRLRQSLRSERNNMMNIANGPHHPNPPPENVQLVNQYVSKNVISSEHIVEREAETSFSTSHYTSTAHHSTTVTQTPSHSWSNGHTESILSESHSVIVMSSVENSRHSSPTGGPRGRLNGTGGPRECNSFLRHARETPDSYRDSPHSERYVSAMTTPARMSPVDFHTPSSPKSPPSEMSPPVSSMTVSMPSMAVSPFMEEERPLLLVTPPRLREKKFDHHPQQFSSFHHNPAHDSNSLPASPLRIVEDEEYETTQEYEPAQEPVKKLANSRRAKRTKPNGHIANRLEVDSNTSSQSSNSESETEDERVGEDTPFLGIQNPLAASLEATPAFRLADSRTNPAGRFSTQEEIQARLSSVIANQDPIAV
For experiment [7], the system named is Neuregulin-1 EGF-like domain. The experiment can be described thus: small molecules binding NRG1 EGF domain – biochemical, small-molecule microarray, 635 nm fluorescence, primary screen (AID 1081).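 Also: binding of the protein to compounds printed on small-molecule microarray slides.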 The following applies: higher = more signal.
Experiment [8] in a line: FRG1 expression reporter modulators in myotubes – cell-based, C2C12 myotubes, firefly/Renilla luciferase, luminescence, FRG1 inhibition for FSHD, primary screen (AID 1084). The note with it: FRG1 promoter luciferase, higher = more signal, called active from +8 up or from −8 down.
A short description of experiment [9]: small molecules captured by biotinylated probe aFST – biochemical, small-molecule microarray, fluorescence 635/667, stem cell growth factor project, primary screen (AID 1086).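 Also: score merges 667 nm fluorescence with signal-to-noise of each printed compound spot.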 The following applies: higher = more signal.
The nature of experiment [10]: binders of probe aHhip on microarray, primary screen, stem cell growth factor project, biochemical, small-molecule microarray, fluorescence 635/667 (AID 1087).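 Also: score merges spot fluorescence at 667nm with spot signal to noise ratio.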 The note with it: higher = more signal.
Experiment [11] has as its system PRMT1 (protein arginine N-methyltransferase 1). The experiment can be described thus: small molecules binding arginine methyltransferase PRMT1 – biochemical, small-molecule microarray, 635 nm fluorescence, primary screen (AID 1088).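 Also: binding of Prmt1 protein to compounds spotted on small-molecule microarray slides.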 The following applies: higher = more signal.
The nature of experiment [12]: growth effects on S. cerevisiae YJM789 – YJM789 clinical isolate, OD600, 24 h, basal, primary screen (AID 1089).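 Also: growth of clinical yeast isolate S. cerevisiae YJM 789 seeded 1000 cells per well; test concentration not given here.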 The following applies: higher = more signal, called active from +8 up or from −8 down.
Experiment [13] can be described thus: S. pombe growth modifiers, basal conditions – strain 972, OD600, 24 h, no modulator, primary screen (AID 1090).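 Also: basal condition with compound alone and no growth modifier present; test concentration not given here.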 The following applies: S. pombe 972 growth, higher = more signal, called active from +8 up or from −8 down.
A short description of experiment [14]: budding yeast growth modifiers under rapamycin – strain BY4716, OD600, 96 h, primary screen (AID 1091). Also: test concentration not given here. The following applies: S. cerevisiae BY4716 + rapamycin, higher = more signal, called active from +8 up or from −8 down.
The target in experiment [15] is Torsin-1A-interacting protein 2 (Homo sapiens) (UniProt Q8NFQ8). Nature of the experiment: small molecules binding lysate-expressed LULL1 – cell lysate, human LULL1 lysate, 635/667 nm fluorescence, primary screen (AID 1092).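 Also: score merges per-feature 667 nm fluorescence with signal-to-noise.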 The note with it: small-molecule microarray, hLULL1 lysate binding, 635 nm fluorescence; higher = more signal.
Chain of Torsin-1A-interacting protein 2 (Homo sapiens) (Q8NFQ8 whole entry, looked up): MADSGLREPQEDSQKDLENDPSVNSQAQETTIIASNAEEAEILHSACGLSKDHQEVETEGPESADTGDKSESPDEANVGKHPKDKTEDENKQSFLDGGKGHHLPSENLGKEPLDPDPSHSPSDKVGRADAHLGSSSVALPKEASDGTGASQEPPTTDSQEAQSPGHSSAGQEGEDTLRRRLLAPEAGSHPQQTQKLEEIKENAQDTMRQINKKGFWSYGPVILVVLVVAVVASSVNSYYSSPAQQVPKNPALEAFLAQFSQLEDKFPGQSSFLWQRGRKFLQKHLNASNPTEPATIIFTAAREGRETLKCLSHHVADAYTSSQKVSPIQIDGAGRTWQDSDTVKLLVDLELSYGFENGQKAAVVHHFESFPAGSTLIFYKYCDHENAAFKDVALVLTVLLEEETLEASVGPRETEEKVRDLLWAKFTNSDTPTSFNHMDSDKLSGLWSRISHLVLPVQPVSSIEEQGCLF
Experiment [16] in a line: optical density change of DRC41 E. coli – strain DRC41, OD650, 24 h, E. coli filamentation project, primary screen (AID 1093).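 Also: MC1000 strain lacking acrAB efflux and sulA so SOS filamentation is blocked; test concentration not given here.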 The following applies: E. coli DRC41 growth, higher = more signal, called active from +8 up or from −8 down.
The nature of experiment [17]: probe aLefty2 binding to arrayed compounds – biochemical, biotinylated probe, 635/667 nm fluorescence, primary screen (AID 1094).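 Also: score merges spot fluorescence near 667 nm with spot signal-to-noise ratio.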 The note with it: small-molecule microarray, higher = more signal.
Experiment [18] concerns Noggin (protein binding on small-molecule microarray). Nature of the experiment: small molecules binding Noggin protein – biochemical, 635/667 nm fluorescence, primary screen (AID 1095).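 Also: score merges 667 nm feature fluorescence with signal to noise over triplicate slides.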 The following applies: 635 nm fluorescence, higher = more signal.
Experiment [19] concerns the target Neurogenic locus notch homolog protein 3 (Homo sapiens) (UniProt Q9UM47). Nature of the experiment: small molecules binding NOTCH3 protein – biochemical, 635/667 nm fluorescence, primary screen (AID 1096). The following applies: small-molecule microarray, 635 nm fluorescence, higher = more signal.
The nature of experiment [20]: probe aEGFR binding to arrayed compounds – biochemical, biotinylated probe, 635/667 nm fluorescence, primary screen (AID 1097).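 Also: probe is a biotinylated anti-EGFR antibody binding compounds printed on slides; score combines fluorescence near 667 nm and signal to noise of each spot.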 The following applies: small-molecule microarray, higher = more signal.

Take `COC(=O)[C@]1(CCC(=O)OC(C)(C)C)N=C(c2ccc(OCCCO)cc2)O[C@@H]1c1ccccc1N=[N+]=[N-]`: the composite z-score in experiment [1] is 0.375; in experiment [2], -0.135; in [3] it was -0.132; in experiment [4], 0.171; in experiment [5] it was 0.552; in [6], 0.623. The composite z-score was 0.908 in experiment [7]; 0.219 in [9]; -0.484 in experiment [10]; 1.42 in [11]; 2.08 in [15]; 0.0664 in experiment [17]. Moreover, the composite z-score in experiment [18] was 0.677; in experiment [19], 0.361; in experiment [20], -0.127. Further, the z-score is 2.96 (inactive) in experiment [8]; 1.15 (inactive) in experiment [12]; -0.491 (inactive) in experiment [13]; 33.8 (active) in experiment [14]; 0.217 (inactive) in experiment [16].
As for `COc1ccc([Si](C)(C)[C@@H]2[C@@H](CC(=O)N3Cc4ccccc4C[C@H]3CO)O[C@]3(C(=O)N(Cc4ccc(N5CCOC5=O)cc4)c4ccccc43)[C@H]2C)cc1`, the composite z-score in [1] was -0.169; in experiment [2], 0.669; in experiment [3] it was -0.178; in experiment [4], 0.284; in experiment [5] it was 0.405; in experiment [6] it was 1. In addition, the composite z-score was 1.09 in [7]; 0.27 in experiment [9]; 0.0274 in [10]; 1.57 in experiment [11]; 1.56 in [15]; -0.133 in experiment [17]. Besides, the composite z-score was 1.55 in experiment [18], 1.13 in experiment [19] and -0.0947 in [20]. Besides, the z-score in experiment [8] was -2.85 (inactive); in [12], -0.631 (inactive); in [13] it was 0.693 (inactive); in experiment [14] it was 3.78 (inactive); in [16], 1.36 (inactive).
As to `O=C(N1CCOCC1)[C@@]1(Cc2ccccc2)COC(c2ccc(OCCCO)cc2)=N1`, the composite z-score in [1] stood at 1.06; in [2], 0.615; in [3], 0.0094; in [4], 0.64; in experiment [5], 0.763; in experiment [6], 1.49. The composite z-score is 1.06 in experiment [7]; 0.48 in [9]; 0.264 in [10]; 0.88 in experiment [11]; 2.95 in experiment [15]; 0.588 in experiment [17]. Also, the composite z-score in experiment [18] is -0.622; in [19] it was 0.116; in experiment [20], 0.518. The z-score in experiment [8] was -1.28 (inactive); in experiment [12], -0.731 (inactive); in experiment [13], -5.55 (inactive); in experiment [14], -1.39 (inactive); in [16] it was 2.88 (inactive).
Regarding `O=C1[C@@H]2[C@@H](CC(COc3ccccc3)=C([C@H](O)CCc3ccccc3)[C@@H]2CO)C(=O)N1Cc1ccccc1`, the composite z-score in experiment [1] was -0.379; in experiment [2], 0.364; in experiment [3] it was -0.187; in [4] it was 0.0395; in [5] it was 0.719; in [6] it was 0.433. Besides, the composite z-score in [7] was 1.01; in [9], 0.391; in experiment [10], 0.0176; in experiment [11], 1.08; in experiment [15], 1.39; in [17] it was -0.176. Further, the composite z-score was 0.127 in experiment [18], 0.453 in experiment [19] and -0.0828 in [20]. The z-score in experiment [8] is -0.643 (inactive); in experiment [12] it was 0.77 (inactive); in experiment [13] it was 0.369 (inactive); in experiment [14], 3.2 (inactive); in [16] it was 0.707 (inactive).
As for `O=C1N(CCS(=O)(=O)c2ccccc2)c2ccccc2C[C@]12N=C(c1ccc(OCCCO)cc1)O[C@@H]2c1ccccc1`, the composite z-score is 0.227 in experiment [1]; 0.335 in experiment [2]; 0.0605 in [3]; -0.122 in experiment [4]; 1.15 in experiment [5]; 0.333 in [6]. Moreover, the composite z-score in [7] worked out at 1.23; in experiment [9] it was 0.734; in experiment [10] it was 0.0053; in experiment [11], 1.48; in [15] it was 3.12; in experiment [17] it was 0.225. For the same compound, the composite z-score in experiment [18] was 0.83; in experiment [19], 1.09; in [20] it was -0.164. Further, the z-score is -0.253 (inactive) in [8]; 2.51 (inactive) in experiment [12]; 0.762 (inactive) in experiment [13]; 4.39 (inactive) in experiment [14]; 0.568 (inactive) in experiment [16].
